D2 ag-1 = Beta-Arrestin HTS for Positive Allosteric Modulators of the Human D2 Dopamine Receptor: Agonists. AID 624465, 2012. actives 0.084% (n = 360,000). DiscoveRx PathHunter D2 beta-arrestin, luminescence, 90 min; 100% = 57 uM dopamine signal. D(2) dopamine receptor (Homo sapiens), P14416. activation, % (no concentration beside the values); in the data active = activation above about 40%; inconclusive = between about 15% and that limit
Target sequence (P14416 whole entry, looked up): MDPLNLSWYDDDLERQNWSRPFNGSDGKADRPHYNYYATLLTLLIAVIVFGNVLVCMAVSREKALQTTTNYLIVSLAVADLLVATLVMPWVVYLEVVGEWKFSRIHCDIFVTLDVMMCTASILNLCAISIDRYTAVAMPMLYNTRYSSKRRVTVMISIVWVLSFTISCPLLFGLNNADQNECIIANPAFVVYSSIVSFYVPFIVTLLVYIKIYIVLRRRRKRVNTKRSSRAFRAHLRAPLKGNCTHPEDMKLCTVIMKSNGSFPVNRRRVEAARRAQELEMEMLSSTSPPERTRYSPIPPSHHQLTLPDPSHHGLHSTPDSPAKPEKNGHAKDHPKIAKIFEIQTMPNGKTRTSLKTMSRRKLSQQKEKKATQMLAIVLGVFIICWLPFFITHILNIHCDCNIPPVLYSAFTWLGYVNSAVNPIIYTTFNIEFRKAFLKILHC
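Agonist mode: compounds alone added to overnight-plated D2 PathHunter cells for 90 min at 37 C, with 57 uM final dopamine (EC100) defining full response. Beta-arrestin recruitment detected by chemiluminescent reagent, read after 1 h at ambient temperature.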
D2 ag-2 = HTS Assay for Allosteric Agonists of the Human D2 Dopamine Receptor: Primary Screen for Agonists; AID 485358, 2010; D(2) dopamine receptor (Homo sapiens), P14416; actives 0.53% (n = 340,000); activation, % at 2 µM; HEK293 T-REx D2 cells, calcium flux agonist mode;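 active = activation over 3 SD above normal in the single-dose calcium agonist read, cut at about 30% in these data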
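Tetracycline-induced HEK293 T-REx cells with force-coupled D2 receptor, plated overnight at 30 C, loaded with no-wash calcium dye. After a 10 s baseline, compound was pin-added and calcium flux read kinetically for 180 s; calcium rises flagged agonists.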
D2 antag = HTS Assay for Allosteric Antagonists of the Human D2 Dopamine Receptor: Primary Screen for Antagonists. D(2) dopamine receptor (Homo sapiens), P14416. actives 2% (n = 340,000). HEK293 TREx D2 cells, calcium flux, dopamine EC80. inhibition, % at 10 µM. AID 485344, 2010; in the data active = inhibition above about 30%; inactive = below that, where a call was filed
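Antagonism is scored as inhibition of an EC80 dopamine-evoked calcium signal in a force-coupled, tetracycline-inducible HEK293 T-REx D2 line, with compound present 180 s before agonist.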
D2 PAM-1 = Beta-Arrestin HTS for Positive Allosteric Modulators of the Human D2 Dopamine Receptor: Potentiators; D(2) dopamine receptor (Homo sapiens), P14416; DiscoveRx D2 beta-arrestin cells, luminescence, 90 min; 100% = 57 uM dopamine signal; potentiation, % (no concentration beside the values); actives 0.23% (n = 360,000); AID 624464, 2012; in the data active = potentiation above about 50%; inconclusive = mostly about 30% to 49%
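D2 cells co-treated with compound plus 50 nM dopamine (EC20) for 90 min at 37 deg C to detect potentiation. Beta-arrestin recruitment was read as enzyme-fragment luminescence after 1 h at ambient temperature. Full response was set by 57 uM dopamine.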
D2 PAM-2 = HTS Assay for Positive Allosteric Modulators of the Human D2 Dopamine Receptor: Primary Screen for Potentiators. D(2) dopamine receptor (Homo sapiens), P14416. HEK293 T-REx D2, calcium flux, EC20 dopamine potentiation. potentiation, % at 10 µM. actives 0.34% (n = 340,000). AID 485347, 2010;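 active = potentiation over 3 SD above the plate norm, cut at about 30% in these data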
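Primary screen. Calcium kinetics in induced HEK293 T-REx D2 cells: compound pre-addition 180 s, EC20 dopamine, 180 s more.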
Each line names hits and unclear results; the compound was inactive in the other large screens; ! = not active in a repeat. An excerpt weighted towards active compounds, which were near 2.4% of everything screened.

COC(=O)CNC(=O)CSc1nc2c(sc(=S)n2-c2ccccc2)c(=O)[nH]1	D2 antag 44.0
Brc1ccccc1OCCCCCN1CCCC1	none (no result: D2 ag-1, D2 PAM-1)
C/C=C/C=C\C(=O)Nc1cccc(C2=NOC3(C2)C[C@H](C(N)=O)N(C(=O)CC#N)C3)c1 (stereo partly drawn)	D2 antag 33
O=[N+]([O-])c1cccc(NC(=S)Nc2nc(-c3ccccc3Cl)cs2)c1	none
CCC(=O)N1CCc2cc(Br)cc(S(=O)(=O)CCC(=O)Nc3ccc(C)c(F)c3)c21	none (no result: D2 ag-1, D2 antag, D2 PAM-1)
OC(COc1cccc2ccccc12)CN1CCCC1 (stereo not drawn)	D2 PAM-2 73
COc1ccc(CCN2CC(C(=O)NCCc3cccnc3)CCC2=O)cc1 (stereo not drawn)	D2 antag 32
Cc1ccc(NC(=O)c2cccc3c(=O)c4c([nH]c23)CCCC4)c(C)c1	none (no result: D2 ag-1, D2 antag, D2 PAM-1)
COCCN(C(=O)COC(=O)/C=C/c1ccc(C(F)(F)F)cc1)c1c(N)n(Cc2ccccc2)c(=O)[nH]c1=O	D2 antag 45
Cc1ccc2c(c1C)NC(=O)C21N2CCCC2C(C(=O)c2ccc3ccccc3c2)C12C(=O)Nc1ccccc12 (stereo not drawn)	none
CCCCn1c(SCC(=O)c2ccc(OC)c(OC)c2)nc2cc(S(N)(=O)=O)ccc21	none
CNC(=S)N1CCC(NC(=O)C23CC4CC(CC(C4)C2)C3)CC1	none
COc1cccc(C(=O)C2CCCN(Cc3cccc(-n4cccn4)c3)C2)c1 (stereo not drawn)	D2 antag 32
O=C(NCc1n[nH]c(=S)n1-c1cccc(Cl)c1)c1ccc(S(=O)(=O)N2CCCCC2)cc1	D2 PAM-2 33
CC(=O)c1c(C)[nH]c(C(=O)Nc2nc(-c3ccc(Cl)cc3)cs2)c1C	none
COc1ccc(N(C(=O)CNC(=O)c2cccs2)C(C(=O)NCC2CCCO2)c2ccccc2)cc1 (stereo not drawn)	D2 antag 80.4
CN1CCC(=C2c3ccccc3CCc3sccc32)CC1	D2 antag 86
CCCn1c(-c2ccc(S(=O)(=O)N3CCOCC3)cc2)csc1=Nc1ccc(OCC)cc1	none (no result: D2 ag-1, D2 ag-2, D2 antag, D2 PAM-1)
CSc1c(CC(=O)NCCO)n(C)c2ccccc12	none
C=CCc1ccccc1OCC(O)CN1CCN(c2ccccc2F)CC1 (stereo not drawn)	D2 antag 66
Fc1cccc(Cc2noc(CN3CCOCC3)n2)c1	none
CCCn1c2ccccc2c2nnc(SCC(=O)OC)nc21	none
Cc1oc2c(c1C(=O)N1CCC(C)CC1)C(=O)c1ccccc1C2=O	none
COc1ccc([N+](=O)[O-])cc1NC(=S)NC(NC(=O)C(c1ccccc1)c1ccccc1)C(Cl)(Cl)Cl (stereo not drawn)	D2 antag 71
CCCCOc1ccc2c(C)cc(=O)oc2c1OCCCC	D2 antag 42.9
CCN1C(=O)CSc2ccc(C(=O)NCc3ccccc3)cc21	none
CN(C)C=NC(=O)c1cc2c(n(-c3ccccc3)c1=O)CC(C)(C)CC2=O	none (no result: D2 ag-1, D2 ag-2, D2 antag, D2 PAM-1)
COc1ccc(C2=NS(=O)(=O)N(C)C(C(=O)Nc3ccc(OC)c(OC)c3)=C2)cc1	D2 antag 55.7
Cc1ccc(C)c(S(=O)(=O)N2CCN(c3ncccn3)CC2)c1	none (no result: D2 ag-2, D2 antag)
Cc1ccc(CC(=O)NCc2cccnc2)cc1	D2 antag 67 (no result: D2 ag-1, D2 PAM-1)
CC(C)C(NS(=O)(=O)c1ccc2c(c1)oc(=O)n2C)C(=O)N1CCN(C2CCCCC2)CC1 (stereo not drawn)	D2 antag 30.6
CC1CN(CCOCCSc2ccc(Cl)cc2)CC(C)O1 (stereo not drawn)	D2 antag 50
N/C(Cc1ccc(Cl)cc1Cl)=N\OC(=O)c1ccccc1F	D2 PAM-1 61.3
Cc1cc(C(=O)NCCCN2CCN(c3cc(Cl)ccc3C)CC2)n(-c2ccccc2)n1	D2 antag 47.2
CSc1ccc(CN2CCCC(CNC(=O)c3ccc(F)cc3)C2)cc1 (stereo not drawn)	D2 antag 40.7
COCc1nnc(NC(C)=O)s1	D2 antag 32.4
COc1ccc2c(c1)-c1ccccc1S(=O)(=O)N2C	D2 antag 33.7
CCCc1cc(=O)n2c(C(=O)Nc3ccc(OCC)cc3)c(C(=O)Nc3ccc(C)cc3)sc2n1	none (no result: D2 ag-1, D2 antag, D2 PAM-1)
Cc1ccc(SC[C@H](c2ccccc2)N2CCN(C)CCC2=O)cc1	D2 antag 37.6
O=C(Nc1cccc(-c2nc3ccccc3s2)c1)c1ccc2c(c1)OCO2	none
CCN(CC)c1ccc(/C=C(\C#N)c2nc(-c3cccs3)c(NC(C)=O)s2)cc1	D2 ag-2 33 (no result: D2 ag-1, D2 PAM-1)
COc1ccc(/C=C/C(=O)Nc2ccccc2C(=O)N2CCCC2)cc1	none
N#Cc1ccccc1Cn1c(=O)n(CCCCC(=O)NCc2ccc3c(c2)OCO3)c(=O)c2ccccc21	none (no result: D2 ag-1, D2 antag, D2 PAM-1)
CCCCN1C(=O)c2ccc(C(=O)Nc3ccccc3N3CCOCC3)cc2C1=O	D2 antag 44
Cc1nn(Cc2ccc(F)cc2)c2sc(C(=O)Nc3nccs3)cc12	D2 ag-1 inconclusive, D2 PAM-1 inconclusive
O=[N+]([O-])c1ccccc1S(=O)(=O)N(CC(O)CN1CCCCC1)c1ccccc1 (stereo not drawn)	none
COc1ccccc1NC(=O)c1ccc2[nH]c(C)cc(=O)c2c1	none (no result: D2 ag-1, D2 antag, D2 PAM-1)
Cc1ccc(C)c(-c2nnc(NC(=O)Cc3ccc(F)cc3)o2)c1	none
COc1ccc(S(=O)(=O)N2CCN(C3CCCCCCC3)CC2)cc1	D2 antag 34.3!
O=C(c1ccc2c(=O)n(CCc3ccccc3)c(=O)[nH]c2c1)N1CCN(c2ccccc2)CC1	D2 PAM-2 30
O=C(COC(=O)C1CCCC1)Nc1ncc(Cl)cc1Cl	none
COc1cc(-c2noc(-c3cc(C)[nH]n3)n2)cc(OC)c1OC	none (no result: D2 ag-1, D2 antag, D2 PAM-1)
O=C(Cn1c(=O)n(CCCS(=O)(=O)C2CCCCC2)c(=O)c2ccccc21)Nc1ccccc1C(F)(F)F	none (no result: D2 ag-1, D2 antag, D2 PAM-1)
O=C(c1cc(-c2ccccc2)nc2ccccc12)N1CCCC1	none
Cc1onc(-c2ccccc2)c1C(=O)OCC(=O)Nc1ccc(Cl)cc1	D2 antag 37.4
O=C(Nc1ccccc1N1CCN(C(=O)c2ccccc2)CC1)c1cc2ccccc2o1	D2 antag 62.9
CCOC(=O)Cn1c(=O)c2c(nc(N3CCOCC3)n2C)n(C)c1=O	D2 antag 39
COc1ccc(Cl)cc1NC(=O)CN(C)C(=O)c1cc2c(s1)CCCC2	D2 antag 46
CCc1ccc(-n2c(=O)c3sc4ccccc4c3n(CC(=O)NCc3ccccc3)c2=O)cc1	none (no result: D2 ag-1, D2 antag, D2 PAM-1)
O=C(O)c1ccccc1NS(=O)(=O)c1ccc2ccccc2c1	D2 PAM-2 32.1
COCc1cccc(-c2csc(C(NC(C)=O)c3ccc(F)c(F)c3)n2)c1 (stereo not drawn)	none (no result: D2 ag-2, D2 antag, D2 PAM-2)
COCCCN1C(=O)c2ccc(C(=O)OCC(=O)N3CCN(c4ccccc4)CC3)cc2C1=O	none
